In PubChem BioAssay (EPA / NIEHS):
Records with an inconclusive call do not appear. Some structures have more than one record in an assay (separate samples or runs), and their calls can disagree. The source made the active and inactive calls. Rule for the calls: active = hit-call score of the fitted dose curve at least 0.9, where 1 is the maximum; inconclusive = response in the unintended direction; inactive = score below 0.9.

Experiments:
[1] = biological target: Voltage-gated inwardly rectifying potassium channel KCNH2 (Homo sapiens) (UniProt Q12809); test: NVS_IC_hKhERGCh: NovaScreen (NVS) Ion Channel Assay for human Potassium Channel ERG (KhERGCh) (AID 2283333)
Method in brief: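 Membranes from CHO cells expressing human ERG; displacement of radioligand measured by filtration and scintillation after 0.75 h. Single-concentration duplicate screen at 25 uM, then concentration-response for actives; DMSO baseline.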

[2] = biological target: bovine Estrogen Receptor (ER), ESR1 (gene 407238) (UniProt P49884); test: NVS_NR_bER: NovaScreen (NVS) Nuclear Receptor Binding Assay for bovine Estrogen Receptor (ER) (AID 2283345);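 note: actives lower the bound radioligand count which means they displace the ER ligand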
Sequence of bovine Estrogen Receptor (ER), ESR1 (gene 407238) (P49884 whole entry, looked up): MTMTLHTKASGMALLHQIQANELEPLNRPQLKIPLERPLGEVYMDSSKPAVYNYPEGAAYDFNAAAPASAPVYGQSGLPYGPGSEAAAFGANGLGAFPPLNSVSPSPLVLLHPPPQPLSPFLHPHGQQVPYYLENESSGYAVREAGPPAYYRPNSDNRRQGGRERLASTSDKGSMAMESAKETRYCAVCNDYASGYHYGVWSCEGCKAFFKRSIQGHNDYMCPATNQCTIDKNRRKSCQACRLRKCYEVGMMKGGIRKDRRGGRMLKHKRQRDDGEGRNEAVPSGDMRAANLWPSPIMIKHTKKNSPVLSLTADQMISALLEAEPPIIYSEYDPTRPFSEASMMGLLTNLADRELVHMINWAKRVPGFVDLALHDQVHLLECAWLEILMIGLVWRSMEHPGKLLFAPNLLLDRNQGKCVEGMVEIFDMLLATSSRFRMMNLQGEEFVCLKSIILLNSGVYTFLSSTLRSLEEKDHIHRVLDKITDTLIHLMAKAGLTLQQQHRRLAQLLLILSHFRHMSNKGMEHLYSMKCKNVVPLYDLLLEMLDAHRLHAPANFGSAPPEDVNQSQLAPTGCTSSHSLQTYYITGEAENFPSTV
Method in brief: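 Scintillation counting of displaced radioligand gave the readout; bovine uterine membrane extract supplied the receptor. Measured 18 h post-dose, normalized to DMSO baseline. Single 25 uM duplicate screen preceded concentration-response follow-up.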

[3] = biological target: Estrogen receptor (Homo sapiens) (UniProt P03372); test: NVS_NR_hER: NovaScreen (NVS) Nuclear Receptor Binding Assay for human Estrogen Receptor (ER) (AID 2283348)
Sequence of Estrogen receptor (Homo sapiens) (P03372 whole entry, looked up, the tested form may be a part): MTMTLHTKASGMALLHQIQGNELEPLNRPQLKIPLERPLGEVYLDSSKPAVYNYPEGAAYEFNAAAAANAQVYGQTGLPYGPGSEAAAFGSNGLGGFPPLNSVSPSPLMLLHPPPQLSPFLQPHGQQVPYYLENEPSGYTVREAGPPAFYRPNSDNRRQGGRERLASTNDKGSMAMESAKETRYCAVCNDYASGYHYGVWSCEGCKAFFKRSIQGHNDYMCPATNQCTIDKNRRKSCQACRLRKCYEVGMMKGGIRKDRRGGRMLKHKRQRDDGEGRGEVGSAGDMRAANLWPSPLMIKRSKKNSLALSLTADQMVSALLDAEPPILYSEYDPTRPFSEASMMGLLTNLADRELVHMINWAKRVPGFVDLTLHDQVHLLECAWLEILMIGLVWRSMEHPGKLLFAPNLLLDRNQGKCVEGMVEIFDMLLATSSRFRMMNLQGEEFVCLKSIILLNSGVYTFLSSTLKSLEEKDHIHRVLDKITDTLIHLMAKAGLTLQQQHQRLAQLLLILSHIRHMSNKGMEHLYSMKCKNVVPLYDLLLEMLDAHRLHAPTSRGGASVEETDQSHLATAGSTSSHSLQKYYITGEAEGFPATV
Method in brief: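 Radiodetection of ligand displacement in a lysate-based, cell-free format using MCF7 extracts, read at 18 hours. Duplicate 25 uM primary testing, then concentration series for actives.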

[4] = biological target: Estrogen receptor (Homo sapiens) (UniProt P03372); test: OT_ER_ERaERa_1440: Odyssey Thera (OT) 24-hour HEK293T Protein-Complementation Assay for Estrogen Receptor-alpha/-alpha Homodimer (AID 2283349);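 note: hits raise fluorescence above DMSO for agonists and antagonists alike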
Method in brief: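 Stably transfected HEK293T; ERα LBD homodimer PCA. 24 h dosing, fluorescence intensity read, gain-of-signal vs DMSO.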

[5] = biological target: Estrogen receptor (Homo sapiens) (UniProt P03372); test: OT_ER_ERaERa_0480: Odyssey Thera (OT) 8-hour HEK293T Protein-Complementation Assay for Estrogen Receptor-alpha/-alpha Homodimer (AID 2283351);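 note: rise in fluorescence from reassembled reporter fragments on ERα LBD homodimer in nucleus or whole cell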
Method in brief: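 Measures ERα LBD (aa 310-547) homodimer complementation in stably transfected HEK293T at 8 h post-dose, with fluorescence intensity quantified on a laser scanning cytometer relative to DMSO controls.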

[6] = biological target: T1, Estrogen receptor (Homo sapiens) + Estrogen receptor beta (Homo sapiens) (UniProt P03372+Q92731); test: OT_ER_ERaERb_0480: Odyssey Thera (OT) 8-hour HEK293T Protein-Complementation Assay for Estrogen Receptor-alpha/-beta Heterodimer (AID 2283352)
T1 sequence (P03372 whole entry, looked up, the tested form may be a part): as above
T1 sequence (Q92731 whole entry, looked up, the tested form may be a part): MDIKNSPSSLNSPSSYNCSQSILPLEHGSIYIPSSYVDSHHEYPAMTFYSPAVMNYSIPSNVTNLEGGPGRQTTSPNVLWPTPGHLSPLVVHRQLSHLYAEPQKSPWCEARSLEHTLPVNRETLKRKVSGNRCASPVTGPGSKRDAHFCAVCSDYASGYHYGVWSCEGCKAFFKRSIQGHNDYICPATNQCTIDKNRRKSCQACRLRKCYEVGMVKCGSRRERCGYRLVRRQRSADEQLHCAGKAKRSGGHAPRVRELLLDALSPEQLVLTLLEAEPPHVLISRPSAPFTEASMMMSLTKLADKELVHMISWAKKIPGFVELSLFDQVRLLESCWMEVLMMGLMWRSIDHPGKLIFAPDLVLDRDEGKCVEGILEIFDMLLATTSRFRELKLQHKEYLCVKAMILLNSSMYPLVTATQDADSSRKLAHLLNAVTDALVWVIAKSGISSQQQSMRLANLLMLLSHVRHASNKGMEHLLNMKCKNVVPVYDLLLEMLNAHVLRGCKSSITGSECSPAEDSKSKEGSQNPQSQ
Method in brief: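 HEK293T cells expressing ER-alpha/ER-beta LBD fusions to complementary reporter fragments were dosed with compound for 8 hours. Heterodimer formation was read as increased nuclear (agonist) or nuclear plus cytoplasmic (antagonist) mean fluorescence intensity versus DMSO vehicle.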

[7] = biological target: T1, Estrogen receptor (Homo sapiens) + Estrogen receptor beta (Homo sapiens); test: OT_ER_ERaERb_1440: Odyssey Thera (OT) 24-hour HEK293T Protein-Complementation Assay for Estrogen Receptor-alpha/-beta Homodimer (AID 2283356);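 note: heteromer of ER alpha and ER beta binding domains; hits raise reporter fluorescence and both agonists and antagonists give an increase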
Method in brief: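 HEK293T cells stably expressing a PCA pair of ERα LBD (aa 310-547) and ERβ LBD (aa 263-489) were dosed for 24 h. Fluorescence intensity increase versus DMSO vehicle was fitted as gain-of-signal.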

[8] = biological target: Estrogen receptor beta (Homo sapiens) (UniProt Q92731); test: OT_ER_ERbERb_0480: Odyssey Thera (OT) 8-hour HEK293T Protein-Complementation Assay for Estrogen Receptor-beta/-beta Homodimer (AID 2283357);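 note: active means signal gain over DMSO baseline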
Sequence of Estrogen receptor beta (Homo sapiens) (Q92731 whole entry, looked up, the tested form may be a part): as above
Method in brief: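 Fluorescence gain from complemented reporter fragments on ER-beta LBD homodimer in HEK293T was quantified against DMSO controls after 8 h treatment, fixation in 4% formaldehyde and Draq5 staining.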

[9] = biological target: bovine Gamma-Aminobutyric Acid Type A Receptor Agonist (GABAR Agonist), GABRA1 (gene 780973) (UniProt P08219); test: NVS_LGIC_bGABAR_Agonist: NovaScreen (NVS) Ligand-Gated Ion Channel Assay for bovine Gamma-Aminobutyric Acid Type A Receptor Agonist (GABAR Agonist) (AID 2283338)
Method in brief: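 Radioligand binding to bovine cerebellar membranes in agonist format, read by filter-based scintillation counting after 1 h. Primary screen in duplicate at 25 uM, with actives followed in concentration series. Gain of signal versus DMSO.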

[10] = biological target: rat Peripheral-type Benzodiazepine Receptor (PBR), Tspo (gene 24230) (UniProt P16257); test: NVS_MP_rPBR: NovaScreen (NVS) Membrane Protein Assay for rat Peripheral-type Benzodiazepine Receptor (PBR) (AID 2283335)
Sequence of rat Peripheral-type Benzodiazepine Receptor (PBR), Tspo (gene 24230) (P16257 whole entry, looked up): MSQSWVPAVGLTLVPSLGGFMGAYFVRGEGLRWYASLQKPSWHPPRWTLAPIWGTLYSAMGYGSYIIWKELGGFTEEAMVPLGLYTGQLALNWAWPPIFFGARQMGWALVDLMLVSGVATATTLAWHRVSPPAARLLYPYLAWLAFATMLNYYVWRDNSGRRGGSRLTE
Method in brief: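 Single-concentration duplicate screening at 25 uM preceded concentration-series retesting of actives. Binding of a specific radioligand to rat kidney membrane PBR was read by filtration radiodetection after 1 h, with plate-wise positive and negative controls.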

[11] = biological target: human Constitutive Androstane Receptor (CAR), NR1I3 (gene 9970) (UniProt Q14994); test: NVS_NR_hCAR_Antagonist: NovaScreen (NVS) Nuclear Receptor Binding Assay for human Constitutive Androstane Receptor Antagonism (CAR) (AID 2283344)
Sequence of human Constitutive Androstane Receptor (CAR), NR1I3 (gene 9970) (Q14994 whole entry, looked up): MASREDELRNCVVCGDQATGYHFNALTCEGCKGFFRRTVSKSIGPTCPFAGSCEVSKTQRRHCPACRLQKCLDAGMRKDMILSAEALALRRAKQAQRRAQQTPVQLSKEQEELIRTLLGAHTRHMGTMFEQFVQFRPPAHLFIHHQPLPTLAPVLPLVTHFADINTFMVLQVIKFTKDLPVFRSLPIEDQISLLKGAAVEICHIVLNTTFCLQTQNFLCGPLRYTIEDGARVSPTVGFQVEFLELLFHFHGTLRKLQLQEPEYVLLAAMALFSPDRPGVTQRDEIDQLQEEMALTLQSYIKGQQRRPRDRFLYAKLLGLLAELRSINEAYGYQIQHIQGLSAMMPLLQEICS
Method in brief: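 Single 25 uM duplicate primary screen, with concentration-series follow-up on actives. Cell-free binding format run in antagonist mode, TR-FRET signal taken 1 h post-dose; activity is signal loss relative to DMSO.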

[12] = biological target: Bile acid receptor (Homo sapiens) (UniProt Q96RI1); test: NVS_NR_hFXR_Agonist: NovaScreen (NVS) Nuclear Receptor Binding Assay for human Farnesoid X Receptor Agonism (FXR) (AID 2283347)
Sequence of Bile acid receptor (Homo sapiens) (Q96RI1 whole entry, looked up): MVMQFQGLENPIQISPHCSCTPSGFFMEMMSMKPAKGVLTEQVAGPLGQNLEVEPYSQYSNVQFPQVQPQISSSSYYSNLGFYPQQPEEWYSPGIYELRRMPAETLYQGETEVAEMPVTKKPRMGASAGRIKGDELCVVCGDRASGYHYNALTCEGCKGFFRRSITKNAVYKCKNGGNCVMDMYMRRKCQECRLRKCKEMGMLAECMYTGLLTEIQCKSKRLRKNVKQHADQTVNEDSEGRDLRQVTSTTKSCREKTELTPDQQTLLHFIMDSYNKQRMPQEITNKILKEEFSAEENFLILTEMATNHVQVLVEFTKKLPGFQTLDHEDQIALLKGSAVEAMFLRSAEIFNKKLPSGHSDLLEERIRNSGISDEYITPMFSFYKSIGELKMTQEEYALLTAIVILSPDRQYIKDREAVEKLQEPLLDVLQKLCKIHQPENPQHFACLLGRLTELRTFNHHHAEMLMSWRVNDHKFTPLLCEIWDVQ
Method in brief: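 Agonist-mode FXR assay read by time-resolved FRET 1 h after compound addition, using isolated human receptor protein without cells. Duplicate 25 uM single-point primary screen, concentration series for confirmed actives; DMSO as baseline.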

[13] = biological target: chimpanzee Androgen Receptor (AR), AR (gene 747460) (UniProt O97775); test: NVS_NR_cAR: NovaScreen (NVS) Nuclear Receptor Binding Assay for chimpanzee Androgen Receptor (AR) (AID 2283346);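 note: radioligand displacement from AR measured by scintillation counting in a cell-free assay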
Sequence of chimpanzee Androgen Receptor (AR), AR (gene 747460) (O97775 whole entry, looked up): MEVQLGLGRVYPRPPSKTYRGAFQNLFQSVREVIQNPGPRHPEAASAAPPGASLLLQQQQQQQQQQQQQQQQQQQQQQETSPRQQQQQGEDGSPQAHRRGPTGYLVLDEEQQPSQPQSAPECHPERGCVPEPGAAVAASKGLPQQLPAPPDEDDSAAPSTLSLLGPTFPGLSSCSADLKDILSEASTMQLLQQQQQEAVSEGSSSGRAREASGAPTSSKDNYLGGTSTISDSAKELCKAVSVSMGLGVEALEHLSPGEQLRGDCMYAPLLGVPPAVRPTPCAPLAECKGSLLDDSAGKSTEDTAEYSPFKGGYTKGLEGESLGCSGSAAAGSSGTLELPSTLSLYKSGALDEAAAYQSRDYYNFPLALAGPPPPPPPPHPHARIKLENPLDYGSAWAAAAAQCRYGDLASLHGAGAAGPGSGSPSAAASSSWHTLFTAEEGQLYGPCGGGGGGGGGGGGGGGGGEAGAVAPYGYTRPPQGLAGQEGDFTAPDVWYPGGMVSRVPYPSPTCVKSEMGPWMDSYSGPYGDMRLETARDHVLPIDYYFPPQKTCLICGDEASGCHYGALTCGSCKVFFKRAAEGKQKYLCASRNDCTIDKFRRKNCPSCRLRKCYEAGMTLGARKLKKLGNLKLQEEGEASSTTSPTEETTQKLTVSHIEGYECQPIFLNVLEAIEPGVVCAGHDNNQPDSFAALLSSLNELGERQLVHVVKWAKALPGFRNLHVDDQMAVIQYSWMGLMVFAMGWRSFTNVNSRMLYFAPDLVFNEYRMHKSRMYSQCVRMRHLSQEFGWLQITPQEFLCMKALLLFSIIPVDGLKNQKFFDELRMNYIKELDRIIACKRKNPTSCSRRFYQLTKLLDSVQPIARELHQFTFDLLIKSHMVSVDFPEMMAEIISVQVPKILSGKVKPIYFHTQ
Method in brief: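 Cell-free radioligand displacement using receptor protein extracted from Sf9/Sf21 cells; bound radioligand measured by scintillation counting 72 hours after chemical dosing. Loss of signal versus DMSO baseline indicates binding; primary screen single-concentration in duplicate at 25 uM, actives followed in concentration series.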

[14] = NVS_IC_rCaBTZCHL: NovaScreen (NVS) Ion Channel Assay for Calcium Channel, Type L, Benzothiazepine Site (CaBTZCHL) (AID 2283337)
Method in brief: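 Benzothiazepine-site binding was assessed in a tissue-derived, cell-free rat cortical membrane system. After 1.5 h exposure, radioactivity retained on filters was quantified by scintillation; positive and negative controls accompanied every plate.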

[15] = biological target: Androgen Receptor/SRC-1 Co-activator, AR (gene 367) (UniProt P10275); test: OT_AR_ARSRC1_0960: Odyssey Thera (OT) 16-hour HEK293T Protein-Complementation Assay for Androgen Receptor/SRC-1 Co-activator (AID 2283353);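 note: actives raise the signal above DMSO so potency reflects increased AR and SRC-1 complex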
Sequence of Androgen Receptor/SRC-1 Co-activator, AR (gene 367) (P10275 whole entry, looked up, the tested form may be a part): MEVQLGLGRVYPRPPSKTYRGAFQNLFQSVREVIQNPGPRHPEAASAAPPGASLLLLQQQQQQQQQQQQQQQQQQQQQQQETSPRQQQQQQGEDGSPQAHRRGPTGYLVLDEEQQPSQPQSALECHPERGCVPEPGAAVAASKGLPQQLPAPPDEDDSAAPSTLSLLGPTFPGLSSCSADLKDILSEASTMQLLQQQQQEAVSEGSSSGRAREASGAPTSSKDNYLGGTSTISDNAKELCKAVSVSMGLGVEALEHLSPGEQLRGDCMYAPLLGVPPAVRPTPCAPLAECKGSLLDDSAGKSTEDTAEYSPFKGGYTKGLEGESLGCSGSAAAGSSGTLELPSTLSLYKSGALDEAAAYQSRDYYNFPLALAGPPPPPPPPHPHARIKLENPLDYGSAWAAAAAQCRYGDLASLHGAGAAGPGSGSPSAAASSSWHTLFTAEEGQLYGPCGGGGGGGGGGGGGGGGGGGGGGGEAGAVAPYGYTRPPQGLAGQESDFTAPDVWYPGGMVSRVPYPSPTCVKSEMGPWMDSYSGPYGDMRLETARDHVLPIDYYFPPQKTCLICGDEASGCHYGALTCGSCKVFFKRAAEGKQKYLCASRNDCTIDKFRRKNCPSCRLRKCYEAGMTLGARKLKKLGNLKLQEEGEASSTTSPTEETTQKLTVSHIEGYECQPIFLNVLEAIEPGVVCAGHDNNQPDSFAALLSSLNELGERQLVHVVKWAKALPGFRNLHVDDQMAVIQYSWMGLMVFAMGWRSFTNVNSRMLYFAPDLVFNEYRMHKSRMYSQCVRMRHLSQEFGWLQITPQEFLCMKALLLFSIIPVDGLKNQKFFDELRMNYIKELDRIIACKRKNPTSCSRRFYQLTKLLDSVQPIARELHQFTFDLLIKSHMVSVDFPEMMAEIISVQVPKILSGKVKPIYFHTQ
Method in brief: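 Sixteen-hour cell assay: Venus halves fused to AR and SRC-1 in HEK293T report binding. Images at 488/635 nm give an N/C ratio in the 488 nm channel over ≥400 cells, analysed as signal increase over DMSO.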

[16] = biological target: Androgen Receptor/SRC-1 Co-activator, AR (gene 367) (UniProt P10275); test: OT_AR_ARSRC1_0480: Odyssey Thera (OT) 8-hour HEK293T Protein-Complementation Assay for Androgen Receptor/SRC-1 Co-activator (AID 2283354);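 note: hits raise the complementation signal above DMSO so AC50 marks enhancers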
Method in brief: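 After 8 h dosing, stably expressing HEK293T cells with split-Venus AR/SRC-1 fusions were imaged (488, 635nm). The 488nm N/C ratio per image gave the endpoint, analysed in the positive direction against DMSO.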

[17] = biological target: rat Mineralocorticoid Receptor (MR), Nr3c2 (gene 25672) (UniProt P22199); test: NVS_NR_rMR: NovaScreen (NVS) Nuclear Receptor Binding Assay for rat Mineralocorticoid Receptor (MR) (AID 2283355)
Method in brief: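 Single-concentration duplicate screen (25 uM) of radioligand binding in adrenalectomized rat brain supernatant; scintillation detection 24 h after dosing. Positive and negative controls ran on each plate, and confirmed actives went to concentration-response.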

[18] = biological target: Bile acid receptor (Homo sapiens) (UniProt Q96RI1); test: NVS_NR_hFXR_Antagonist: NovaScreen (NVS) Nuclear Receptor Binding Assay for human Farnesoid X Receptor Antagonism (FXR) (AID 2283350)
Method in brief: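 Antagonist-format time-resolved FRET binding assay with extracted human receptor protein, read 1 hour after compound addition. Compounds first screened at 25 uM in duplicate, then actives tested in concentration series, with loss of signal relative to DMSO.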

Measured: AC50

ClC(Cl)(Cl)c1ccccc1
inactive: [1] | [2] | [3] | [4] | [5] | [6] | [7] | [8]

O=C(O)C(Cl)Cl
inactive: [9] | [4] | [5]

Nc1ccc(Sc2ccc(N)cc2)cc1
active: [3] 11 µM
inactive: [2]

Nc1ccc2ccccc2c1
active: [10] 7.21 µM
inactive: [5] | [6] | [7] | [8]

CC(C)(C)OOC(C)(C)C
inactive: [11] | [12] | [5] | [6] | [7] | [8]

CCC(C)(C)c1ccc(O)cc1
active: [13] 25 µM | [5] 8.61 µM | [6] 2.68 µM | [7] 7.2 µM | [8] 2.41 µM
inactive: [2] | [3]

CCCCC(CC)COP(=O)(Oc1ccccc1)Oc1ccccc1 (centres undefined)
inactive: [10] | [14] | [5] | [15] | [16] | [8]
active: [10] 2.93 µM | [6] 12.2 µM | [7] 50 µM

CCCCc1ccc(O)cc1
active: [5] 19.7 µM | [6] 19.7 µM | [7] 31.4 µM | [8] 10.5 µM
inactive: [2] | [13] | [3]

N#Cc1cc([N+](=O)[O-])ccc1N
active: [10] 25 µM

CCOP(=S)(NC(C)C)Oc1ccccc1C(=O)OC(C)C (centres undefined)
inactive: [10] | [17]

CCOc1ccc(C(C)(C)COCc2cccc(Oc3ccccc3)c2)cc1
inactive: [6] | [7] | [8]

OCC1CO1 (centres undefined)
inactive: [2] | [4] | [5]

O=C(O)C1C(C(=O)O)C2(Cl)C(Cl)=C(Cl)C1(Cl)C2(Cl)Cl (centres undefined)
inactive: [5] | [6] | [7] | [8]

c1cc2c3c(cccc3c1)CC2
inactive: [5] | [6] | [15] | [7] | [8]

CCCCN(CC)C(=O)SCCC
active: [3] 3.02 µM
inactive: [4] | [5] | [6] | [15] | [7] | [8]

Cc1ccc([N+](=O)[O-])cc1C
inactive: [6] | [7] | [8]

O=NN1CCCC1
inactive: [13] | [5] | [6] | [7] | [8]

Cc1ccc(N)cc1N
inactive: [5] | [6] | [7] | [8]

c1ccc2c(c1)sc1ccccc12
inactive: [4] | [5]

O=[N+]([O-])c1ccccc1
inactive: [2] | [5] | [6] | [7] | [8]

O=[N+]([O-])c1ccc(Cl)c(Cl)c1
inactive: [5]

O=C(O)CF
inactive: [13] | [5] | [6] | [7] | [8]

ClC(Cl)c1ccccc1
inactive: [5]

[N-]=[N+]=[N-]
inactive: [3] | [5] | [15]

CCOS(=O)(=O)OCC
inactive: [5] | [6] | [7]

CCCCC(CC)COC(=O)c1c(Br)c(Br)c(Br)c(Br)c1C(=O)OCC(CC)CCCC (centres undefined)
inactive: [4] | [5] | [6] | [7] | [8]

CC(C)(C)N(NC(=O)c1ccc(Cl)cc1)C(=O)c1ccccc1
inactive: [4] | [15] | [16] | [7] | [8]

CCOC(=O)c1ccccc1C(=O)OCC
inactive: [4]

COCCOCCO
inactive: [3] | [4] | [5] | [6] | [8]

FC(F)(F)c1ccc(Cl)cc1
inactive: [5] | [7] | [8]

O=C(CBr)OCc1ccccc1
inactive: [5] | [6] | [7] | [8]

c1nc[nH]n1
inactive: [2] | [4] | [5] | [6] | [7] | [8]

CCCCc1ccccc1
inactive: [18] | [5] | [6] | [7] | [8]

CCOC(=O)c1ccccc1N
inactive: [4] | [5] | [6] | [7] | [8]

Nc1ccc(Cl)cc1
inactive: [2] | [5]

CC(Cc1ccc(OCC(=O)O)cc1)NCC(O)c1csc(C(F)(F)F)n1 (centres undefined)
inactive: [5] | [7] | [8]

Cc1ccc(O)cc1C
inactive: [4] | [5] | [6] | [7] | [8]

CCCCOCC1CO1 (centres undefined)
inactive: [2] | [4] | [5]

CCNc1nc(Cl)nc(NC(C)(C)C)n1
inactive: [2] | [4] | [5] | [6] | [15] | [16] | [7] | [8]

CCOP(=S)(OCC)SCSCC
inactive: [5] | [6] | [7] | [8]

O=c1ssc(Cl)c1Cl
inactive: [5] | [8]

O=S1(=O)OCC2C(CO1)C1(Cl)C(Cl)=C(Cl)C2(Cl)C1(Cl)Cl (centres undefined)
active: [7] 86.8 µM
inactive: [13] | [5] | [6] | [8]

CCN(CC)c1ccccc1
inactive: [5] | [6] | [15] | [16] | [7] | [8]

CCC1(c2ccccc2)C(=O)N=C(O)NC1=O (centres undefined)
inactive: [4] | [6] | [8]

COC(N)=O
inactive: [5] | [6] | [7] | [8]

Cc1cccc(N)c1
inactive: [5]
